Screens deposited in PubChem BioAssay by Broad Institute.
Many of the other results were omitted from the sample, so hits are more common in it than they were.
IDE exosite FP: exo-site inhibitors of human insulin-degrading enzyme | actives 6.3% (n = 17,000) | z-score at 20 µM | P14735 | purified IDE, FL-6b probe fluorescence polarization; hits give low values;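 active = z-score of -3 or lower, meaning strong loss of probe binding signal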;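 also: His-tagged human IDE residues 42-1019 made in E. coli with 30 nM FL-6b probe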
Target sequence (P14735 42-1019 limits assumed): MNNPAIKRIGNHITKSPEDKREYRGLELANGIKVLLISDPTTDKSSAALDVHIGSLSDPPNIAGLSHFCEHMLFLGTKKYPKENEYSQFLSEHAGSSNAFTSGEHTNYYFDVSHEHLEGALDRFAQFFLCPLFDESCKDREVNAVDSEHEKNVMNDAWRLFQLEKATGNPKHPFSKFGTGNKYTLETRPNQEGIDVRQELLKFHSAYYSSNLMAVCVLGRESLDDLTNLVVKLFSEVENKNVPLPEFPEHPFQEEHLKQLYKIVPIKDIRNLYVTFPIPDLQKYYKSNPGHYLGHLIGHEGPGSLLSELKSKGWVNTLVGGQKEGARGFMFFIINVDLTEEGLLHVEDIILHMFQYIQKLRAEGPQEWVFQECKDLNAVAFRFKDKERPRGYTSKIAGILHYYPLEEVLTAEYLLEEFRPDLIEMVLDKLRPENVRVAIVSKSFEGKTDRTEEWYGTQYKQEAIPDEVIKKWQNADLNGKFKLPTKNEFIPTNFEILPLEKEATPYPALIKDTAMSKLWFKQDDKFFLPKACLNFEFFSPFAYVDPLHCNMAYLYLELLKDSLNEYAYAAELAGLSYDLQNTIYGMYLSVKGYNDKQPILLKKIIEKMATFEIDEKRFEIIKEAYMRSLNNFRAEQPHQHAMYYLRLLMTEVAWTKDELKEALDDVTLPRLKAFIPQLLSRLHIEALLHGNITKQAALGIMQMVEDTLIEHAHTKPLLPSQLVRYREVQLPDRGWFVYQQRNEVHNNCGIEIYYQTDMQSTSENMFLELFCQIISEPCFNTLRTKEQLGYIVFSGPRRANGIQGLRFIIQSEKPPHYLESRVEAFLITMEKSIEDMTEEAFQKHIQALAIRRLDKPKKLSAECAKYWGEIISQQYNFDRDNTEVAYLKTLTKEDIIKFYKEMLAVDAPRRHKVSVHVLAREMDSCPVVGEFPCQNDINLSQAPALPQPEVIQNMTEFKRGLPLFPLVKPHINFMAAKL
Active calls of the source: *.

SMILES	IDE exosite FP
Fc1ccccc1-c1ccc(C2[C@@H]3CN(Cc4ccccc4)C[C@H]2N3)cc1 (stereo not given in full)	2.3
CC(C)CC#Cc1ccc([C@H]2[C@@H](CO)N3C(=O)CN(C(=O)c4ccccn4)C[C@@H]23)cc1	0.023
CC(=O)N1[C@@H](CO)[C@@H](c2ccccc2)C12CN(S(=O)(=O)c1ccccc1)C2	1.1
COCC(=O)N1CCCCN2[C@H](CO)[C@H](c3ccc(C#Cc4cccnc4)cc3)[C@H]2C1	2.6
O=C(Nc1cccc(F)c1)N1CC(=O)N2[C@H](C1)[C@@H](c1ccc(-c3cccc(F)c3)cc1)[C@@H]2CO	-1.3
C[C@@H]1CCCCO[C@H](CN(C)C(=O)CCC(F)(F)F)[C@@H](C)CN([C@@H](C)CO)C(=O)c2cc(NC(=O)C3CCCCC3)ccc2O1	0.52
O=C1CNC[C@@H]2[C@@H](c3ccc(C4=CCCCC4)cc3)[C@H](CO)N12	0.49
COCC#Cc1ccc([C@@H]2[C@H](CO)N3CCCCN(S(=O)(=O)c4ccccc4F)C[C@@H]23)cc1	-4.5*
CS(=O)(=O)N1CC(=O)N2[C@H](C1)[C@H](c1ccc(C#Cc3ccccc3)cc1)[C@@H]2CO	-5.3*
COc1cc(CN2CC3(CCN(S(=O)(=O)c4cn(C)cn4)CC3)c3c(n(C)c4cc(OC)ccc34)[C@H]2CO)cc(OC)c1	-2.5
CC(C)NC(=O)N1CCCCN2[C@@H](CO)[C@@H](c3ccc(Br)cc3)[C@@H]2C1	0.63
O=C(C1CC1)N1CCCCN2[C@H](CO)[C@H](c3ccc(-c4cccc(F)c4)cc3)[C@@H]2C1	-0.92
CC(=O)N1[C@H](CO)[C@@H](c2ccccc2)[C@H]1CNC(=O)CN1CCOCC1	0.24
COCC(=O)N1CC(=O)N2[C@H](C1)[C@H](c1ccc(C#Cc3cccnc3)cc1)[C@@H]2CO	1.4
CCC(=O)N1CC(=O)N2[C@H](CO)[C@H](c3ccc(C#CC4CCCCC4)cc3)[C@@H]2C1	1.5
C[C@@H]1CN([C@@H](C)CO)C(=O)c2ccccc2-c2ccccc2CO[C@@H]1CN(C)C(=O)CCC(F)(F)F	-0.18
CC(C)NC(=O)Nc1ccc2c(c1)C(=O)N([C@@H](C)CO)C[C@H](C)[C@H](CN(C)C(=O)C1CCCCC1)OCCCC[C@@H](C)O2	0.61
C[C@@H]1CN([C@H](C)CO)C(=O)CCCn2nncc2CO[C@H]1CN(C)C(=O)Nc1ccc(-c2cccs2)cc1	-0.43
N#C[C@@H]1[C@H](c2ccccc2C2=CCCC2)[C@@H](CO)N1C(=O)Cc1ccncc1	0.21
CCS(=O)(=O)N1CC(=O)N2[C@H](CO)[C@@H](c3ccc(-c4ccccc4)cc3)[C@@H]2C1	-5.4*
O=C(C1CCOCC1)N1CC(=O)N2[C@H](C1)[C@H](c1ccc(C#Cc3cccc(F)c3)cc1)[C@@H]2CO	-8.4*
COc1ccc2c3c([nH]c2c1)[C@@H](CO)N(Cc1ccccc1Cl)CC31CN(C(=O)C2CC2)C1	-3
O=C(Cc1cccnc1)N1CC(=O)N2[C@H](C1)[C@@H](c1ccc(-c3cccc(F)c3)cc1)[C@@H]2CO	-7*
COc1cccc(-c2ccc3c(c2)[C@@H]2[C@@H](CCN2C(=O)c2ccccn2)[C@@H](CO)N3)c1	2.7
CCCNC(=O)Nc1ccc2c(c1)OC[C@H](C)N(C(=O)C1CCOCC1)C[C@H](C)[C@H](OC)CN(C)C2=O	-1.6
SMILES	IDE exosite FP
CCCNC(=O)NC[C@H]1[C@H](c2ccc(C3=CCCC3)cc2)[C@H](CO)N1C(=O)CC	0.26
CCC(=O)N1CCCCN2[C@@H](CO)[C@H](c3ccc(C#Cc4ccccc4)cc3)[C@@H]2C1	-9.4*
CCS(=O)(=O)N1CCCCN2[C@H](C1)[C@H](c1ccc(-c3ccccc3C)cc1)[C@@H]2CO	-0.65
C[C@H](NC(=O)C[C@@H]1CC[C@H]2[C@@H](COC[C@@H](O)CN2C(=O)Nc2cccc(Cl)c2)O1)c1ccccc1	1.3
OC[C@H]1[C@@H](c2ccc(-c3ccc(F)cc3)cc2)[C@@H]2CN(Cc3ccncc3)CCCCN12	4.7
CC(=O)N(C)C[C@H]1[C@@H](c2ccc(-c3cccnc3)cc2)[C@@H](CO)N1C(=O)C1CC1	2.7
C/C=C/c1ccc([C@@H]2[C@H](C#N)N(C(=O)NC3CCCC3)[C@H]2CO)cc1	5
CN(C)C(=O)c1cccc(-c2ccc(C3[C@H]4CNC[C@@H]3N4C(=O)Nc3cccc(Cl)c3)cc2)c1 (stereo not given in full)	-0.24
Cc1ccc(-c2ccc([C@@H]3[C@H](CO)N4C(=O)CN(C(=O)c5ccncc5)C[C@@H]34)cc2)cc1	1.8
O=C(NC[C@@H]1N[C@@H](CO)[C@@H]1c1ccc(-c2ccccc2F)cc1)c1ccccn1	-4.5*
C[C@@H]1CN([C@@H](C)CO)C(=O)c2ccccc2-c2ccccc2CO[C@H]1CN(C)S(=O)(=O)c1ccc([N+](=O)[O-])cc1	-0.8
COc1ccc(NC(=O)N2CCCCN3[C@H](CO)[C@H](c4ccc(-c5ccccc5C)cc4)[C@@H]3C2)cc1	-0.82
O=C(Nc1cccc(F)c1)N1CC(=O)N2[C@H](C1)[C@@H](c1ccc(-c3ccccc3)cc1)[C@@H]2CO	-1.6
O=C1CN(Cc2ccc(F)cc2)C[C@@H]2[C@H](c3ccc(-c4ccccc4F)cc3)[C@H](CO)N12	-1.7
O=C(Nc1cccc(F)c1)N1CC(=O)N2[C@H](CO)[C@@H](c3ccc(-c4ccc(F)cc4)cc3)[C@H]2C1	0.87
Cc1cccc(-c2ccc([C@@H]3[C@@H](CO)N4C(=O)CN(C(=O)c5cnccn5)C[C@@H]34)cc2)c1	-18*
